Here are results for 45 molecules from publication PMC4336329 (PLoS ONE, 2015).

Screen size: about 310,000 compounds; about 14,000 (4.5%) showed an effect of 50% or more. The effect is printed as a negative number. This excerpt belongs to a sample that is enriched for strong results.
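Further: peak tail current of the secondary pulse compared with the same well before compound.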

This assay deals with human ether-à-go-go-related gene (hERG) potassium channel (human, UniProt Q12809). Nature of the assay: primary screen, population patch clamp on CHO cells stably expressing hERG; higher = less effect of the substance.
Sequence of human ether-à-go-go-related gene (hERG) potassium channel (Q12809 whole entry, looked up): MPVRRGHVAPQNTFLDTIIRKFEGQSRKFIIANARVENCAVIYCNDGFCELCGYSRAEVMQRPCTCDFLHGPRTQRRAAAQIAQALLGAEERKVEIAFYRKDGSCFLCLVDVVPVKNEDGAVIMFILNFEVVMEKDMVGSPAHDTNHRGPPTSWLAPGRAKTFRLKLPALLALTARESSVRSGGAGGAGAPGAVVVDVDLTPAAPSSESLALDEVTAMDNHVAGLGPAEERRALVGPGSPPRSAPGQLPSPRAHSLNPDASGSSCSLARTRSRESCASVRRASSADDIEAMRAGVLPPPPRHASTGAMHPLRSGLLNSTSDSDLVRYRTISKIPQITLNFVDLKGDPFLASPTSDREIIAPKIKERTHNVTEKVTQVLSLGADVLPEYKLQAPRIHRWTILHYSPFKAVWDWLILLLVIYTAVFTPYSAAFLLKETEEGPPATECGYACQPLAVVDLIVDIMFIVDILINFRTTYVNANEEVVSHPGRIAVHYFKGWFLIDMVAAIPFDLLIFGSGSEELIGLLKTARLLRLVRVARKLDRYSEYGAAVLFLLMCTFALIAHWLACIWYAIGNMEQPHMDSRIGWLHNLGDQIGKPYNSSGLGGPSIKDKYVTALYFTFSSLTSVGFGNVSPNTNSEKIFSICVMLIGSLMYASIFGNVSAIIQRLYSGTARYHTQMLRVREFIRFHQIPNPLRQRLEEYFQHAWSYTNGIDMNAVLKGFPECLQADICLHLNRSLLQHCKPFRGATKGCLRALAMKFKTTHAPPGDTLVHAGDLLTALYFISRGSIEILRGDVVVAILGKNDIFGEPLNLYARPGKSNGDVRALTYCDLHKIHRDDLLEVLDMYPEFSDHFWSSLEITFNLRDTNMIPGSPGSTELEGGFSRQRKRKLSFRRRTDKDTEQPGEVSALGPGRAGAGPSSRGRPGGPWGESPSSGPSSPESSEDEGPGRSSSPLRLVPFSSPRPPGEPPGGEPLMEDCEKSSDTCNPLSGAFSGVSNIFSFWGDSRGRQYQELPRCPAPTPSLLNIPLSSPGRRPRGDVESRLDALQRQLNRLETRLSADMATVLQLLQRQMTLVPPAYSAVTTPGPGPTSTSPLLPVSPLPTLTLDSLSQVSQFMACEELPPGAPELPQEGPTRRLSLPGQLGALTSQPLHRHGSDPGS
Consider `O=C1OC(N2CCN(C/C=C/c3ccccc3)CC2)c2ccccc21` (stereo not drawn), for which the “hERG current change (%, negative = inhibition) at 10uM” value is 9.57%.
The same measure for `N#CC(C#N)=C1C=CC=CN1/C(=C\c1ccco1)C(=O)c1ccc(Br)cc1`: -46.5%.
The same measure for `CSc1ccccc1C(=O)Nc1nc2ccccc2[nH]1`: 2.78%; for `Cc1onc(C(=O)N2CCN(Cc3ccccc3)CC2)c1[N+](=O)[O-]`: -10.7%.
For the molecule `CC(=O)Cn1ncc(N2CCCCC2)c(Cl)c1=O`, the “hERG current change (%, negative = inhibition) at 10uM” value is listed as 17.8%.
For `Cc1cc(C(=O)N2CC=C(c3ccccc3)CC2)c2ccccc2n1`, the “hERG current change (%, negative = inhibition) at 10uM” value is -52.9%.
For the molecule `Cc1nn(-c2ccc(Cl)cc2)c(N)c1C(O)(CSc1nccn1C)C(F)(F)F` (stereo not drawn), the “hERG current change (%, negative = inhibition) at 10uM” value was -22.9%.
With `O=C(Cc1cccc2ccccc12)Nc1ccc2c(c1)C(=O)NC2=O` the figure was 9.52%.
As to `O=C(NCc1ccccn1)/C(=C/c1ccco1)NC(=O)c1ccccc1`, the “hERG current change (%, negative = inhibition) at 10uM” value is on record as -10%.
With `COc1ccc(NC(=S)NC(=O)C2CCC2)cc1` the figure was 7.29%; with `Cc1nc(-c2cccnc2)sc1C(=O)Nc1ccc(Cl)cc1`, -29.2%; with `CC(C)NCC(O)COc1ccc(Br)cc1.Cl` (stereo not drawn), -30.3%.
Regarding `CCCn1c(=O)c(C(=O)NCc2ccncc2)c(O)c2ccccc21`, the “hERG current change (%, negative = inhibition) at 10uM” value is reported as -63%.
Turning to `CC(C)n1c(N2CCN(C(=O)c3cccs3)CC2)nc2ccccc21`, the “hERG current change (%, negative = inhibition) at 10uM” value is given as -49.2%.
The same measure for `COc1ccc(NC(=O)CN2C(=O)C(C)Oc3ccc(C)cc32)cc1` (stereo not drawn): 3.11%; for `Cc1nnc(C)c2c(C)n(-c3ccc(Cl)c(N)c3)c(C)c12`: -45%; for `C/C(=N\NC(=O)C(O)(c1ccccc1)c1ccccc1)c1ccc(C)o1`: -2.62%.
With `CC(C)=CCN1CCN(Cc2cc(CC(C)C)n[nH]2)CC1CCO` (stereo not drawn) the figure was -9.57%.
With `COc1ccc(N(C)C(=O)c2cnc(N3CCN(c4ncccn4)CC3)c3ccccc23)cc1` the figure was -11.8%; with `O=C1CCN(CCc2ccccc2)CCN1CCSc1ccc(Br)cc1`, -80.1%; with `COc1ccc(CCNC(C)C(=O)Nc2ccc(S(N)(=O)=O)cc2)cc1` (stereo not drawn), -9.23%.
As for `COc1ccc(S(=O)(=O)Nc2ccccc2C(N)=O)cc1OC`, the “hERG current change (%, negative = inhibition) at 10uM” value worked out at 10.1%.
With `Cc1ccc(NC(=O)CSc2ccc3nnc(-c4ccccn4)n3n2)cc1` the figure was -44.2%; with `CCCCC(CC)C(=O)Nc1cc(C(=O)NCc2ccc(C)cc2)ccc1N1CCC2(CC1)CC(c1cccc(Br)c1)=NO2` (stereo not drawn), 17.6%.
As to `CCN1CCN(c2nc(-c3ccccn3)nc3ccccc23)CC1`, the “hERG current change (%, negative = inhibition) at 10uM” value is reported as -56.3%.
The same measure for `CCCn1c(=N)c(C#N)cc2c(=O)n3cccc(C)c3nc21`: -53%; for `CCN(C(=O)COC(=O)c1ccc(C)c(S(=O)(=O)N2CCCCC2)c1)C1CCS(=O)(=O)C1` (stereo not drawn): -66.5%; for `CCCCC(OC(=O)c1ccco1)C(=O)NCc1ccc(C)cc1` (stereo not drawn): -0.428%.
The same measure for `O=C(N/N=C/c1ccncc1)c1cc([N+](=O)[O-])cc([N+](=O)[O-])c1O`: 4.15%; for `COc1cc(Br)cc(Br)c1OCC(=O)N/N=C/c1c(C)n(C)n(-c2ccccc2)c1=O`: -23.1%.
The same measure for `COc1ccc(/C=N/NC(=O)c2cccnc2)cc1CN1CCc2cc(OC)c(OC)cc2C1C` (stereo not drawn): -40.9%.
`CCOc1[nH]n(-c2ccccc2)c(=O)c1C=NCC(=O)OC`: the “hERG current change (%, negative = inhibition) at 10uM” value is -18.8%.
The same measure for `Cc1c(NC(=O)COC(=O)c2cc3c4ccccc4n(C)c3s2)c(=O)n(-c2ccccc2)n1C`: -11.8%.
With `O=C(Nc1ccc(-c2nnn(CC(=O)N3CCN(C(=O)c4ccco4)CC3)n2)cc1)c1ccc(F)cc1` the figure was 3.09%.
Regarding `O=C(O)/C=C/c1cnc2ccccc2n1`, the “hERG current change (%, negative = inhibition) at 10uM” value amounted to 16.6%.
The same measure for `Cc1sc2ncnc(N3CCC(C(=O)NNC(=O)COc4ccc(Br)cc4)CC3)c2c1C`: -68.5%; for `COc1ccc2sc(N(CCCN(C)C)C(=O)c3ccc(S(=O)(=O)N(C)Cc4ccccc4)cc3)nc2c1.Cl`: -16.4%; for `COC(=O)c1sc(SC)c2c1CC(C)(C)C/C2=N/O`: 10.6%.
For the molecule `C=CCn1c(COc2cccc3cccnc23)nnc1SCC(=O)O`, the “hERG current change (%, negative = inhibition) at 10uM” value was 12.7%.
The same measure for `Cc1cccc(NC(=O)OC2CN3CCC2CC3)c1` (stereo not drawn): -9.77%.
With `C/C(=N\NC(=O)CN1CCN(Cc2ccccc2)CC1)c1ccncc1` the figure was -35.8%; with `COc1ccc(C2=C(Nc3ccc(C)cc3)c3ccccc3C2=O)cc1`, 3.57%; with `Cc1c(NC(=O)c2ccco2)cccc1C(=O)NN1C(=O)c2ccccc2C1=O`, 16.4%.
As for `O=C(NC(=S)Nc1ccc(CN2CCOCC2)cc1)c1cc2ccccc2o1`, the “hERG current change (%, negative = inhibition) at 10uM” value is 11.7%.
With `COCCCN(C(C)=O)c1nc(-c2ccccc2)cs1` the figure was -23.4%.
